These results are taken from PubChem BioAssay (Tox21).

Each structure is given as a SMILES string. Activity calls are given as the source filed them. Calls come from the whole dose curve; as a rule, active = well fitted curve in the direction sought with a large enough effect in the repeat runs; inconclusive = weak or mixed curves; inactive = flat fitted curve, though single readings scatter.
% is set by controls: 0 for no effect and ±100 for the full control effect.

The experiment can be described thus: qHTS assay to test for compound auto fluorescence at 460 nm (blue) in HEK293 cells (AID 720678). To be noted: blue autofluorescence 405/460 nm; series mostly up to 91.3 µM; fluorescence, % of triamterene: at the top concentration. The text has this:
National Center for Advancing Translational Sciences [NCATS]
NIH Chemical Genomics Center [NCGC]
U.S. Environmental Protection Agency [EPA]
National Institutes of Environmental Health Sciences [NIEHS]
National Toxicology Program [NTP]
U.S. Food and Drug Administration [FDA]
Compound auto fluorescence often interferes with screening of the compound library against various biological targets and signaling pathways. Some of these compounds may have fluorophoric properties. Such properties may interfere with the assay outputs resulting in false positives and/or negatives. To decrease such complications and ensure the compound activities are relevant in terms of biological response, the Tox21 10K compound library was screened for auto fluorescence.
From the fluorophores used as reporter signals in our screening assays, the auto fluorescence equivalencies of compounds against three fluorophores have been evaluated: Triamterene, Fluorescein and Rose Bengal sodium for blue, green and red fluorescence, respectively. The fluorescence intensities were measured using Excitation/Emission wavelengths at 405/460nm, 485/535nm and 540/590nm for blue, green and red labels, respectively. This assay includes the blue fluorescence data.
Tox21 Assay Protocol Summary:
2,000 HEK293 cells in 5 uL of culture medium containing 10% dialyzed FBS per well were dispensed into black wall/clear bottom 1536-well plates using a Multidrop Combi Dispenser (Thermo Scientific). The assay plates were incubated for 4-5 hr at 37C to allow cell attachment to the well bottom, followed by the transfer of 23 nL compound or DMSO vehicle by a pintool work station (Kalypsys, San Diego, CA). After the assay plates were incubated overnight at 37C and 5% CO2, fluorescence intensities in the assay plates were measured by an Envision (PerkinElmer, Shelton, CT) plate reader using three labels for measuring blue, green and red fluorescence at […] 460, 535 and 590nm respectively.
In general terms: In qHTS, concentration-response curves come from the screen itself.
Regarding `CC(C)OC(=O)COc1ccc(Cl)cc1Cl`, the result was inactive.
The same measure, in the same setting: the entry for `CN(C)c1ccc(O)c2c1C[C@H]1C[C@H]3[C@H](N(C)C)C(=O)C(C(N)=O)=C(O)[C@@]3(O)C(=O)C1=C2O` is “inactive”.
Same read-out and setting: under `COC(=O)c1cccnc1` stands “inactive”; under `CC1(C)OC[C@@H]2O[C@@]3(C(=O)O)OC(C)(C)O[C@H]3[C@@H]2O1`, “inactive”; under `C=CC(=O)OCCC(=O)O`, “inactive”.
Still for that read-out and setting: under `NCCNCCN` stands “inactive”; under `CCCCOC(=O)c1ccc(N)cc1`, “inactive”; under `CCCCCCCC=O`, “inactive”.
`C=Cc1ccc(C)cc1`: the molecule was classed as inactive.
The same measure, in the same setting: under `CC(=O)c1ccc(O)cc1` stands “inactive”.
On the same count and under the same terms, the entry for `N[C@H](Cc1c[nH]c2ccccc12)C(=O)O` is “inactive”.
The same measure, in the same setting: under `CCCCCCCCCCCC(=O)OC` stands “inactive”; under `O=C(OCC1CCC2OC2C1)C1CCC2OC2C1` (stereo not given), “inactive”; under `C=CC[N+](C)(C)CC=C`, “inactive”.
Consider `CC(C)(C)c1cc(Cc2cc(C(C)(C)C)c(O)c(C(C)(C)C)c2)cc(C(C)(C)C)c1O`, for which the outcome was inactive.
The same measure, in the same setting: the entry for `CC(CCl)OP(=O)(OC(C)CCl)OC(C)CCl` (stereo not given) is “inactive”; for `COCCCN` it is “inactive”.
Regarding `CCO[Si](CCC#N)(OCC)OCC`, the molecule was classed as inactive.
Still for that read-out and setting: the entry for `CC(=O)Oc1ccc(C)cc1` is “inactive”.
Take `CC(O)CC(C)(C)O` (stereo not given): the molecule was called inactive.
Same read-out and setting: the entry for `OCc1cccc(Oc2ccccc2)c1` is “inactive”.
The same measure, in the same setting: the entry for `CNC(=O)Oc1ccc2c(c1)[C@]1(C)CCN(C)[C@@H]1N2C` is “inactive”; for `C[C@]12CCC(=O)C=C1CC[C@@H]1[C@@H]2[C@@H](O)C[C@@]2(C)[C@H]1CC[C@]2(O)C(=O)CO` it is “inactive”.
The same measure, in the same setting: the entry for `CCCOC(=O)c1ccccc1` is “inactive”; for `C=CC(C)CCCC(C)(C)O` (stereo not given) it is “inactive”; for `OC1C(O)C(O)C(O)C(O)C1O` (stereo not given) it is “inactive”.
As for `CC(C)(Oc1ccc(CCNC(=O)c2ccc(Cl)cc2)cc1)C(=O)O`, the result was inactive.
Same read-out and setting: under `CCCCCCO` stands “inactive”.
Regarding `O=C1c2ccccc2CCc2ccccc21`, the “fluorescence, % of triamterene” value is -0.089% [at 95.7 µM] (inactive).
In the case of `O=C(O)CCCCCCCCC(=O)O`, the outcome was inactive.
Same read-out and setting: the entry for `CCCCCCCO` is “inactive”.
On to `O=C1C(c2[nH]c3ccccc3c2O)=Nc2ccccc21`, for which the call was inactive.
In the case of `CCCCCCC=O`, the result was inactive.
`CCCCCCCCCCO`: the molecule was classed as inactive.
The same measure, in the same setting: under `C=C(C)[C@H]1CC=C(C)C(=O)C1` stands “inactive”; under `CC(C)(C#N)c1cc(Cn2cncn2)cc(C(C)(C)C#N)c1`, “inactive”.
On the same count and under the same terms, under `NCCCCCCN` stands “inactive”.
Same read-out and setting: under `Cc1ccc2ncccc2c1` stands “inactive”; under `O=C(O)c1ccc(S(=O)(=O)N(Cl)Cl)cc1`, “inactive”.
Turning to `CC1(C)NC(=O)NC1=O`, the outcome was inactive.
